FLuc modulator = firefly luciferase modulation, counter-screen for miR-21 project | P08659 | purified FLuc, Km substrates, luminescence inhibition | Potency, µM (series often up to 57.5 µM), usual class: inhibitors | hit rate 6.9% among 360,000; further: nearly all actives have a fitted effect of over 55% in size
Target sequence (P08659 whole entry, looked up): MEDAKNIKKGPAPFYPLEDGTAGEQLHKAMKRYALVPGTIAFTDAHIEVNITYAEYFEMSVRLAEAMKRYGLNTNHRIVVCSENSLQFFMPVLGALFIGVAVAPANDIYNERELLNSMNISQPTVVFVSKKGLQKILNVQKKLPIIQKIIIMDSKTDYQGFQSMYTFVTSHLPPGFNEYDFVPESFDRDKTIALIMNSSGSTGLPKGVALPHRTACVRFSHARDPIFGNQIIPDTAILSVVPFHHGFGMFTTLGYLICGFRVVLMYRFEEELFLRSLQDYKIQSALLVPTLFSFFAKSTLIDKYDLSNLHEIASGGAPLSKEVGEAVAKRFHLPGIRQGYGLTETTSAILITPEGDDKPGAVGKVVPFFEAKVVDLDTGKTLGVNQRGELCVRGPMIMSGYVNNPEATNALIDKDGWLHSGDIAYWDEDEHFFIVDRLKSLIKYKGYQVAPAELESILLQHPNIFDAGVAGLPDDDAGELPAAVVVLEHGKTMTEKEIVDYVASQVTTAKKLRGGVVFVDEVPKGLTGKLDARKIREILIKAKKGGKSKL
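Purified P. pyralis luciferase, 10 nM final, with Km-level 10 uM D-luciferin and 10 uM ATP in 50 mM Tris acetate pH 7.5, 10 mM Mg acetate, 0.01% Tween-20, 0.05% BSA; 6-point qHTS titration about 60 µM downward; luminescence read.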
Rab9 promoter act = activators of Rab9 promoter; Huh7 Rab9 promoter-luciferase reporter, luminescence, 24 h; Potency, µM (titrated, usually from 9.22 µM), most hits filed as activators; hit rate 2.8% among 320,000; AID 485297; further: nearly all actives have a fitted effect of over 60% in size
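Steps: seed 1500 Huh7 Rab9-luc cells per well, rest 2 h at 37 °C; add compound in DMSO; incubate 24 h; add luciferase reagent, 10 min ambient; read luminescence.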
SMN2 splice enh = enhancers of SMN2 splice variant expression; hit rate 2.8% among 210,000; Potency, µM (top dose mostly 46.1 µM), usual class: activators; HEK293 SMN2-luciferase splicing reporter, luminescence, 30-36 h; further: nearly all actives have a fitted effect of over 55% in size
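HEK293 cells carry an SMN2 minigene-luciferase reporter in which exon 7 inclusion puts luciferase in frame. Cells were seeded at 2000 cells/well, attached for 10-12 hours, then exposed to compounds for 30-36 hours at 37C before ONE-Glo luminescence.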
NPC1 prom act = NPC1 promoter activation; Potency, µM (highest dose often 9.22 µM), actives largely listed as activators; hit rate 2.4% among 320,000; Huh7 NPC1 promoter luciferase reporter, 24 h; AID 485313; further: nearly all actives have a fitted effect of over 60% in size
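NPC1 promoter–luciferase Huh7 cells; 24 h compound; luminescence.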
ELG1 genotoxic = inducers of genotoxicity in HEK293T ELG1-luciferase cells; HEK293T ELG1-luciferase reporter, luminescence, 16 h; Potency, µM (series often up to 46 µM), hits mostly activators; hit rate 1.3% among 330,000; further: nearly all actives have a fitted effect of over 60% in size
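Cells (2,000/well) expressing the ELG1-luciferase fusion are dosed by pin tool and kept 16 hr at 37 °C, 5% CO2. Signal comes from ONE-Glo luciferase reagent after 30 min at room temperature.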
A number is an active result. Most compounds without a hit are left out; they make up all but 7.4% or so of the library. The call rests on the fitted dose curve; in most records, active means well fitted curve in the direction sought with a large enough effect; inconclusive means small, poorly fitted or top-dose-only effect, or another doubt; inactive means no such curve, though single readings can be large; an effect the other way counts as inactive or inconclusive.

For CCC(=O)Nc1ccccc1C(=O)C(=O)Nc1ccccc1 the results were FLuc modulator inactive, Rab9 promoter act 2.5µM, SMN2 splice enh inconclusive, NPC1 prom act inconclusive and ELG1 genotoxic inactive.
For Fc1cccc(/C=N/Nc2ccccn2)c1 the results were FLuc modulator 12µM, Rab9 promoter act 3.2µM, SMN2 splice enh inconclusive, NPC1 prom act 3.2µM and ELG1 genotoxic inconclusive.
COc1ccc(Br)cc1CN1C(=O)c2ccccc2C1C(=O)NC1CCCCCC1 (configuration not stated) was read as FLuc modulator inactive and SMN2 splice enh inactive.
Screening O=C(Nc1ccc(Br)cc1)c1ccc2c(c1)OCO2 returned FLuc modulator 2.1µM, Rab9 promoter act 0.71µM, NPC1 prom act 1µM and ELG1 genotoxic 8.2µM.
For COc1ccccc1Cn1ccn(CC(=O)Nc2c(C)cc(C)cc2C)c(=O)c1=O the results were FLuc modulator inactive.
`COc1cccc(-c2cc(C(=O)NN3CCOCC3)c3ccccc3n2)c1` gave FLuc modulator inactive, Rab9 promoter act inactive, SMN2 splice enh inactive, NPC1 prom act inactive and ELG1 genotoxic inactive.
For Cc1ccc2oc(=O)n(CCCOc3ccccc3)c2c1 the results were FLuc modulator 23.9µM, Rab9 promoter act inconclusive, SMN2 splice enh inactive, NPC1 prom act inconclusive and ELG1 genotoxic inconclusive.
COc1cccc(C(=O)NC(=S)Nc2ccc(Cl)c(C(=O)O)c2)c1 was read as FLuc modulator inconclusive and SMN2 splice enh inactive.
Clc1ccc(N2CCN(c3cnc4ccccc4n3)CC2)cc1 was read as FLuc modulator 17µM, Rab9 promoter act inconclusive, SMN2 splice enh inactive, NPC1 prom act inconclusive and ELG1 genotoxic inconclusive.
For CCc1ccc(Nc2cnn(-c3nc4ccccc4s3)c(=O)c2Cl)cc1 the results were FLuc modulator 12µM, Rab9 promoter act inconclusive, SMN2 splice enh inconclusive, NPC1 prom act inactive and ELG1 genotoxic inactive.
`Cc1cc(C(=O)CSc2n[nH]c(N)n2)c(C)n1-c1ccc(F)cc1` gave FLuc modulator 19µM, Rab9 promoter act inconclusive, SMN2 splice enh inactive, NPC1 prom act inconclusive and ELG1 genotoxic inactive.
Screening COc1ccc(-c2cc(C(=O)N3CCOCC3)c3ccccc3n2)cc1OC returned FLuc modulator inconclusive, Rab9 promoter act inactive, NPC1 prom act inactive and ELG1 genotoxic inactive.
`O=C(COC(=O)c1cccnc1Cl)c1ccc(Cl)cc1Cl` gave FLuc modulator 0.76µM, Rab9 promoter act inactive, SMN2 splice enh inactive, NPC1 prom act inactive and ELG1 genotoxic inactive.
For O=c1c2ccccc2nc(N/N=C/c2c(O)ccc3ccccc23)n1O the results were FLuc modulator 1.9µM, Rab9 promoter act inactive, SMN2 splice enh inactive, NPC1 prom act inactive and ELG1 genotoxic inactive.
Cc1nc2scc(-c3ccccc3)c2c(=O)n1N was read as FLuc modulator inactive, Rab9 promoter act inactive, SMN2 splice enh inactive, NPC1 prom act inactive and ELG1 genotoxic inactive.
Cc1ccc(F)cc1NC(=O)CCc1c(C)nn(-c2ccc(N3CCCCC3)nn2)c1C was read as FLuc modulator 11µM, Rab9 promoter act inactive, NPC1 prom act inconclusive and ELG1 genotoxic inactive.
For CC(=O)Oc1ccc(OC(C)=O)c2c1CC(C)=C(C)C2 the results were FLuc modulator inconclusive, Rab9 promoter act inactive, NPC1 prom act inactive and ELG1 genotoxic inactive.
For CCC(Cc1ccccc1)NC(=O)c1ccc2nc(N3CCC(C)CC3)sc2c1 (configuration not stated) the results were FLuc modulator 12µM and SMN2 splice enh inactive.
Screening Cc1ccc(-n2ncc3c(SCC(N)=O)ncnc32)cc1C returned FLuc modulator 5.4µM, Rab9 promoter act 3.2µM, NPC1 prom act 4µM and ELG1 genotoxic inconclusive.
Screening Cc1cccc(-c2noc(CSc3nc(-c4ccc(F)cc4)cc(=O)[nH]3)n2)c1 returned FLuc modulator inactive.
Screening O=C(COC(=O)/C=C/c1ccc(F)cc1)NCC1CCCO1 (configuration not stated) returned ELG1 genotoxic inactive.

High-throughput results: PubChem, National Center for Advancing Translational Sciences (NCATS)
